# According to PubChem BioAssay (Tox21):
# Several values for one entry are separate records, joined by “and”; a condition that tells them apart may be missing. Equal entries are not always repeated. Values without a mark were called inactive. Inconclusive results are not listed. Where a call stands in place of a potency, no number is given. Activity calls are given as the source filed them. Calls come from the whole dose curve; as a rule, active = well fitted curve in the direction sought with a large enough effect in the repeat runs; inconclusive = weak or mixed curves; inactive = no such curve, though single readings can be large; an effect the other way counts as inactive or inconclusive.
# Experiments:
# [1] = A CellTox Green Cytotoxicity Assay to monitor cytotoxicity in HEK293 cells - 40 hour (AID 1224871); note: nearly all actives have a fitted effect of over 45% in size; note: potency is the fitted concentration of half-maximal effect
# How it was run: (§1)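 Fluorescence from a DNA-binding dye excluded by viable cells was measured repeatedly in the same HEK293 wells (600 cells/well) during continuous compound exposure at 37 C. Each assay gives one read point: 0, 8, 16, 24, 32 or 40 h.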
# [2] = qHTS RealTime-Glo MT Cell Viability Assay in HepG2 cells - 8 hour (AID 1224873); note: nearly all actives have a fitted effect of over 55% in size
# How it was run: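 HepG2 cells (600/well) mixed with RealTime-Glo MT reagent, settled 5 h at 37 C/5% CO2 before compound addition. Nonlytic NanoLuc luminescence from viable-cell prosubstrate reduction read repeatedly during 40 h treatment at 37 C.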
# [3] = qHTS RealTime-Glo MT Cell Viability Assay in HEK293 cells - 40 hour (AID 1224874); conditions: RealTime-Glo luminescence; max response: hits give low values; note: nearly all actives have a fitted effect of over 50% in size; note: potency is the fitted concentration of half-maximal effect
# How it was run: (§2)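 Luminescence, which tracks viable cell number through reduction of the prosubstrate to a NanoLuc substrate, was read over continuous 37 C culture. Cells (600/well) were premixed with reagent and rested 5 h before 23 nL of compound in DMSO was pinned.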
# [4] = A CellTox Green Cytotoxicity Assay to monitor cytotoxicity in HEK293 cells - 24 hour (AID 1224875); note: nearly all actives have a fitted effect of over 45% in size; note: potency is the fitted concentration of half-maximal effect
# How it was run: as §1
# [5] = A CellTox Green Cytotoxicity Assay to monitor cytotoxicity in HepG2 cells - 16 hour (AID 1224876); note: nearly all actives have a fitted effect of over 45% in size
# How it was run: (§3)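 Real-time cytotoxicity: fluorescence of a cell-impermeant cyanine dye binding DNA of dead HepG2 cells, measured repeatedly (0–40 h) during compound exposure at 37 C. Cells seeded 600/well with reagent, dosed after 5 h.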
# [6] = qHTS RealTime-Glo MT Cell Viability Assay in HepG2 cells - 32 hour (AID 1224877); note: nearly all actives have a fitted effect of over 55% in size; note: potency is the fitted concentration of half-maximal effect
# How it was run: (§4)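 Real-time, nonlytic viability: 600 HepG2 cells/well mixed with NanoLuc enzyme plus prosubstrate; 5 h settle, compound (DMSO) added by pintool; luminescence monitored over 40 h at 37 C.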
# [7] = A CellTox Green Cytotoxicity Assay to monitor cytotoxicity in HepG2 cells - 24 hour (AID 1224878); note: nearly all actives have a fitted effect of over 45% in size; note: potency is the fitted concentration of half-maximal effect
# How it was run: as §3
# [8] = A CellTox Green Cytotoxicity Assay to monitor cytotoxicity in HepG2 cells - 40 hour (AID 1224879); note: nearly all actives have a fitted effect of over 40% in size; note: potency is the fitted concentration of half-maximal effect
# How it was run: as §3
# [9] = A CellTox Green Cytotoxicity Assay to monitor cytotoxicity in HEK293 cells - 32 hour (AID 1224881); note: nearly all actives have a fitted effect of over 40% in size; note: potency is the fitted concentration of half-maximal effect
# How it was run: as §1
# [10] = A CellTox Green Cytotoxicity Assay to monitor cytotoxicity in HepG2 cells - 0 hour (AID 1224882); note: nearly all actives have a fitted effect of over 35% in size
# How it was run: as §3
# [11] = A CellTox Green Cytotoxicity Assay to monitor cytotoxicity in HepG2 cells - 32 hour (AID 1224883); note: nearly all actives have a fitted effect of over 50% in size; note: potency is the fitted concentration of half-maximal effect
# How it was run: as §3
# [12] = A CellTox Green Cytotoxicity Assay to monitor cytotoxicity in HEK293 cells - 8 hour (AID 1224884); note: nearly all actives have a fitted effect of over 35% in size
# How it was run: as §1
# [13] = qHTS RealTime-Glo MT Cell Viability Assay in HepG2 cells - 16 hour (AID 1224885); note: nearly all actives have a fitted effect of over 50% in size
# How it was run: as §4
# [14] = qHTS RealTime-Glo MT Cell Viability Assay in HEK293 cells - 24 hour (AID 1224886); note: nearly all actives have a fitted effect of over 50% in size; note: potency is the fitted concentration of half-maximal effect
# How it was run: (§5)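 Cells + reagent dispensed (600 cells/well, HEK293) → 5 h at 37 C/5% CO2 → 23 nL compound in DMSO pinned → 40 h at 37 C → luminescence read at 0, 8, 16, 24, 32, 40 h.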
# [15] = qHTS RealTime-Glo MT Cell Viability Assay in HEK293 cells - 8 hour (AID 1224887); note: nearly all actives have a fitted effect of over 50% in size; note: potency is the fitted concentration of half-maximal effect
# How it was run: as §2
# [16] = A CellTox Green Cytotoxicity Assay to monitor cytotoxicity in HEK293 cells - 16 hour (AID 1224888); note: nearly all actives have a fitted effect of over 35% in size
# How it was run: as §1
# [17] = qHTS RealTime-Glo MT Cell Viability Assay in HepG2 cells - 0 hour (AID 1224889); note: nearly all actives have a fitted effect of over 50% in size; note: potency is the fitted concentration of half-maximal effect
# How it was run: as §4
# [18] = A CellTox Green Cytotoxicity Assay to monitor cytotoxicity in HepG2 cells - 8 hour (AID 1224890); note: nearly all actives have a fitted effect of over 45% in size
# How it was run: as §3
# [19] = qHTS RealTime-Glo MT Cell Viability Assay in HEK293 cells - 16 hour (AID 1224872); note: nearly all actives have a fitted effect of over 50% in size; note: potency is the fitted concentration of half-maximal effect
# How it was run: as §5
# [20] = qHTS RealTime-Glo MT Cell Viability Assay in HEK293 cells - 0 hour (AID 1224880)
# How it was run: as §2
smiles,measurement,setting,value
CCCN(CCCl)c1c([N+](=O)[O-])cc(C(F)(F)F)cc1[N+](=O)[O-],Potency,[1],inactive
same,Potency,[2],inactive
same,max response,[3],1.89%
same,Potency,[4],inactive
same,Potency,[5],inactive
same,Potency,[6],inactive
same,Potency,[7],inactive
same,Potency,[8],inactive
same,Potency,[9],inactive
same,Potency,[10],inactive
same,Potency,[11],inactive
same,Potency,[12],inactive
same,Potency,[13],inactive
same,Potency,[14],inactive
same,Potency,[15],38.9 µM (active)
same,Potency,[16],inactive
same,Potency,[17],inactive
same,Potency,[18],inactive
O=C(O)C(F)(F)C(F)(F)C(F)(F)C(F)(F)C(F)(F)C(F)(F)C(F)(F)C(F)(F)C(F)(F)C(F)(F)F,Potency,[1],inactive
same,Potency,[19],inactive
same,max response,[3],13.9%
same,Potency,[4],inactive
same,Potency,[20],inactive
same,Potency,[9],inactive
same,Potency,[12],inactive
same,Potency,[13],inactive
same,Potency,[14],inactive
same,Potency,[15],inactive
same,Potency,[16],inactive
CCCCC(O)(Cn1cncn1)c1ccc(Cl)cc1Cl (stereo not given),Potency,[1],54.9 µM (active)
same,Potency,[19],43.6 µM (active)
same,Potency,[3],43.6 µM (active)
same,Potency,[7],43.6 µM (active)
same,Potency,[8],48.9 µM (active)
same,Potency,[9],54.9 µM (active)
same,Potency,[10],inactive
same,Potency,[11],48.9 µM (active)
same,Potency,[14],43.6 µM (active)
same,Potency,[15],43.6 µM (active)
same,Potency,[17],24.5 µM (active)
CO/N=C(/C(=O)OC)c1ccccc1COc1ccccc1C,Potency,[1],inactive
same,Potency,[19],inactive
same,Potency,[2],inactive
same,Potency,[4],inactive
same,Potency,[5],inactive
same,Potency,[6],inactive
same,Potency,[7],inactive
same,Potency,[8],inactive
same,Potency,[20],inactive
same,Potency,[9],inactive
same,Potency,[10],inactive
same,Potency,[11],inactive
same,Potency,[12],inactive
same,Potency,[13],inactive
same,Potency,[14],inactive
same,Potency,[16],inactive
same,Potency,[17],inactive
same,Potency,[18],inactive
CN1C(=O)C(O)N=C(c2ccccc2)c2cc(Cl)ccc21 (stereo not given),Potency,[1],inactive
same,Potency,[19],inactive
same,Potency,[2],inactive
same,Potency,[4],inactive
same,Potency,[5],inactive
same,Potency,[6],inactive
same,Potency,[7],inactive
same,Potency,[8],inactive
same,Potency,[9],inactive
same,Potency,[10],inactive
same,Potency,[11],inactive
same,Potency,[12],inactive
same,Potency,[13],inactive
same,Potency,[15],inactive
same,Potency,[16],inactive
same,Potency,[18],inactive
COP(=S)(OC)Oc1ccc([N+](=O)[O-])cc1Cl,Potency,[1],inactive
same,Potency,[2],inactive
same,max response,[3],-20.6%
same,Potency,[4],inactive
same,Potency,[5],inactive
same,Potency,[6],inactive
same,Potency,[7],inactive
same,Potency,[8],inactive
same,Potency,[20],inactive
same,Potency,[9],inactive
same,Potency,[10],inactive
same,Potency,[11],inactive
same,Potency,[12],inactive
same,Potency,[13],inactive
same,Potency,[14],inactive
same,Potency,[16],inactive
same,Potency,[17],inactive
same,Potency,[18],inactive
C(=NC1CCCCC1)=NC1CCCCC1,Potency,[1],19.6 µM (active) and 21.9 µM (active)
same,Potency,[19],19.6 µM (active) and 19.5 µM (active)
same,Potency,[3],17.5 µM (active) and 24.5 µM (active)
same,Potency,[4],22 µM (active) and 34.7 µM (active)
same,Potency,[5],inactive
same,Potency,[6],12.4 µM (active) and 12.3 µM (active)
same,Potency,[7],11 µM (active) and 15.5 µM (active)
same,Potency,[8],9.84 µM (active) and 11 µM (active)
same,Potency,[9],19.6 µM (active) and 24.5 µM (active)
same,Potency,[10],inactive
same,Potency,[11],11 µM (active) and 12.3 µM (active)
same,Potency,[12],inactive
same,Potency,[14],19.6 µM (active) and 19.5 µM (active)
same,Potency,[17],inactive
same,Potency,[18],inactive
O=C(Nc1ccccc1)Nc1cnns1,Potency,[1],inactive
same,Potency,[2],inactive
same,Potency,[3],27.5 µM (active)
same,Potency,[4],inactive
same,Potency,[5],inactive
same,Potency,[6],inactive
same,Potency,[7],inactive
same,Potency,[8],inactive
same,Potency,[20],inactive
same,Potency,[9],inactive
same,Potency,[10],inactive
same,Potency,[11],inactive
same,Potency,[12],inactive
same,Potency,[13],inactive
same,Potency,[14],24.5 µM (active)
same,Potency,[16],inactive
same,Potency,[18],inactive
O=[N+]([O-])c1cc(C(F)(F)F)cc([N+](=O)[O-])c1Cl,Potency,[1],inactive
same,Potency,[2],inactive
same,Potency,[4],inactive
same,Potency,[5],inactive
same,Potency,[6],inactive
same,Potency,[7],inactive
same,Potency,[8],inactive
same,Potency,[20],inactive
same,Potency,[9],inactive
same,Potency,[10],inactive
same,Potency,[11],inactive
same,Potency,[12],inactive
same,Potency,[13],inactive
same,Potency,[15],43.8 µM (active)
same,Potency,[16],inactive
same,Potency,[17],inactive
same,Potency,[18],inactive
CCOP(=O)(OCC)Oc1ccc([N+](=O)[O-])cc1,Potency,[1],inactive
same,Potency,[19],inactive
same,Potency,[2],inactive
same,Potency,[4],inactive
same,Potency,[5],inactive
same,Potency,[6],inactive
same,Potency,[7],inactive
same,Potency,[8],inactive
same,Potency,[9],inactive
same,Potency,[10],inactive
same,Potency,[11],inactive
same,Potency,[12],inactive
same,Potency,[13],inactive
same,Potency,[14],inactive
same,Potency,[15],inactive
same,Potency,[16],inactive
same,Potency,[17],inactive
same,Potency,[18],inactive
Cl/C=C\C[N+]12CN3CN(CN(C3)C1)C2,Potency,[1],inactive
same,Potency,[2],inactive
same,Potency,[4],inactive
same,Potency,[5],inactive
same,Potency,[6],inactive
same,Potency,[7],inactive
same,Potency,[8],inactive
same,Potency,[20],inactive
same,Potency,[9],inactive
same,Potency,[10],inactive
same,Potency,[11],inactive
same,Potency,[12],inactive
same,Potency,[13],inactive
same,Potency,[15],inactive
same,Potency,[16],inactive
same,Potency,[18],inactive
CCCN(CC1CC1)c1c([N+](=O)[O-])cc(C(F)(F)F)cc1[N+](=O)[O-],Potency,[1],inactive
same,Potency,[2],inactive
same,max response,[3],9.65%
same,Potency,[4],inactive
same,Potency,[5],inactive
same,Potency,[6],inactive
same,Potency,[7],inactive
same,Potency,[8],inactive
same,Potency,[20],inactive
same,Potency,[9],inactive
same,Potency,[10],inactive
same,Potency,[11],inactive
same,Potency,[13],inactive
same,Potency,[14],inactive
same,Potency,[16],inactive
same,Potency,[17],inactive
same,Potency,[18],inactive
C/C(=C\c1ccccc1)[N+](=O)[O-],Potency,[1],9.77 µM (active)
same,Potency,[2],inactive
same,Potency,[3],11 µM (active)
same,Potency,[4],inactive
same,Potency,[5],inactive
same,Potency,[20],inactive
same,Potency,[10],inactive
same,Potency,[12],inactive
same,Potency,[16],inactive
same,Potency,[17],inactive
same,Potency,[18],inactive
N#CCC#N,Potency,[1],inactive
same,Potency,[2],inactive
same,max response,[3],-1.97%
same,Potency,[4],inactive
same,Potency,[5],inactive
same,Potency,[6],inactive
same,Potency,[7],inactive
same,Potency,[9],inactive
same,Potency,[10],inactive
same,Potency,[11],inactive
same,Potency,[12],inactive
same,Potency,[13],inactive
same,Potency,[15],inactive
same,Potency,[16],inactive
same,Potency,[18],inactive
CC(C)=CCOc1c2occc2cc2ccc(=O)oc12,Potency,[1],inactive
same,Potency,[19],inactive
same,max response,[3],-18%
same,Potency,[4],inactive
same,Potency,[5],inactive
same,Potency,[6],inactive
same,Potency,[7],inactive
same,Potency,[8],inactive
same,Potency,[20],inactive
same,Potency,[9],inactive
same,Potency,[10],inactive
same,Potency,[11],inactive
same,Potency,[12],inactive
same,Potency,[14],inactive
same,Potency,[15],inactive
same,Potency,[17],inactive
same,Potency,[18],inactive
